TCR activator: Activators of T cell receptors: qHTS campaign | 330,000 tested, under 10 active | Potency, µM (highest dose often 9.22 µM), without a hit: top-dose activation of IL-2 secretion, most hits filed as activators | primary human leukocytes, anti-CD3, IL-2 HTRF, 48 h; further: % of control where 0% means no effect
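1) Mix primary human leukocytes, a-CD3 beads and compound. 2) Incubate 48 hr. 3) Add HTRF IL-2 reagents (a-IL-2-K, a-IL-2-d2).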
GLS inh: qHTS for Inhibitors of Glutaminase (GLS); actives 0.21% (n = 410,000); GLS enzymatic activity, qHTS titration; Potency, µM (highest dose often 45.5 µM), for the others: top-dose activity change, negative = inhibition, hits mostly inhibitors; AID 624170, 2012; Glutaminase kidney isoform, mitochondrial (Homo sapiens), O94925; further: potency means the concentration at half of the fitted maximal effect; on the % scale 0 is the no-effect control and ±100 the full control effect
Target sequence (O94925 whole entry, looked up, canonical isoform): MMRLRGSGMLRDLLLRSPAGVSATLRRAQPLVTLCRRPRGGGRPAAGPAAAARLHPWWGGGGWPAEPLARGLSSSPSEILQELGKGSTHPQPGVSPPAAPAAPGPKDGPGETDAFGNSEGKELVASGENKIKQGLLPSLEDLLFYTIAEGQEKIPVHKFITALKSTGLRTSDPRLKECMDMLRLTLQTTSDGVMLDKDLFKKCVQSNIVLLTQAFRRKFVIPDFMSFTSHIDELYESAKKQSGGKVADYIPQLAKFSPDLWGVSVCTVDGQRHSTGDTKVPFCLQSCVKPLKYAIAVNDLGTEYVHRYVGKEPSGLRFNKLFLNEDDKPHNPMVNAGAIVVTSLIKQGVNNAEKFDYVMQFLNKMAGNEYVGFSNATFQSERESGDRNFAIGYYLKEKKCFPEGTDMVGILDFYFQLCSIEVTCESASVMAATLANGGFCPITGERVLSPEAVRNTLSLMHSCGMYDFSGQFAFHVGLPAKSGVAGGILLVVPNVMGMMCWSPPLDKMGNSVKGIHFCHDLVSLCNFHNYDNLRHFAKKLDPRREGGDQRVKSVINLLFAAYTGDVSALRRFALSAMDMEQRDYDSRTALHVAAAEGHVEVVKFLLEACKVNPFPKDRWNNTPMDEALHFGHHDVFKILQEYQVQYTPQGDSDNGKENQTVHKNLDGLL
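hKGA in 45 mM KH2PO4 pH 8.2, 0.02% Tween-20 with pin-transferred compounds; 1 mM L-glutamine (stock) plus glutamate oxidase/HRP/Amplex Red coupling added. Fluorescence read initially and after 30 min at RT.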
BRCA1 expr up: qHTS Assay to Identify Small Molecule Activators of BRCA1 Expression; AID 624202, 2012; MCF7-BRCA1-FFLuc reporter, luminescence, 48 h; response scale: scaled: vehicle 0%, 10 µM genistein 100%; Potency, µM (highest dose often 46.1 µM), for inactives: top-dose activation, actives largely listed as activators; actives 1.1% (n = 380,000); further: potency means the concentration at half of the fitted maximal effect; nearly all actives have a fitted effect of over 80% in size
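Using MCF7 cells harboring a BRCA1 firefly luciferase reporter, plated 2 h before compound pinning, the screen measured luminescence after 48 h incubation. Responses were normalized to DMSO and 10 microM genistein, then fitted for concentration-effect.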
TSHR antag: Antagonists of the Thyroid Stimulating Hormone Receptor: HTS campaign. Thyrotropin receptor (Homo sapiens), P16473. TSHR-expressing cells, TSH-stimulated cAMP HTRF, 2 h; hits give low values. activity change, negative = inhibition, % at 11.5 µM. actives 0.2% (n = 330,000). AID 504810, 2011;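 active means activity change below a set negative limit, meaning inhibition stronger than a set level, cut at about -70% in these data; inconclusive means activity change between two set negative limits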; further: on the % scale 0 is the no-effect control and ±100 the full control effect
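Read-out is FRET at 665 nm (cryptate excitation 337 nm) from a cryptate-tagged anti-cAMP antibody, competed by cell cAMP against cAMP-d2. Compounds are tested on freshly harvested TSHR cells challenged with 4nM TSH (EC80) for 2 hours at 37 deg C.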
p53 reactivator: qHTS assay for re-activators of p53 using a Luc reporter; Potency, µM (highest dose often 92.2 µM), inactives show top-dose activity change, positive = activation, most hits filed as activators; actives 0.063% (n = 320,000); H1299 p53-A138V BP100-luciferase reporter, luminescence, 24 h; AID 504706, 2011; further: potency means the concentration at half of the fitted maximal effect; % of control where 0% means no effect; nearly all actives have a fitted effect of over 45% in size
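H1299 (p53-null), stable ts p53-A138V + BP100-Luc; 1000 cells/well, Opti-MEM/10% FBS; cpd 4 pt, 1:5; 24 h, 37 deg C, 5% CO2; detection reagent 10 min RT; luminescence.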
N370S GC mod: qHTS Assay for Inhibitors and Activators of N370S glucocerebrosidase as a Potential Chaperone Treatment of Gaucher Disease; Lysosomal acid glucosylceramidase (Homo sapiens), P04062; N370S GC spleen homogenate, 4MU-glucoside fluorescence; Potency, µM (titrated, usually from 59.4 µM), for the others: at the highest dose activity change, negative = inhibition, usual class: inhibitors; actives 0.092% (n = 330,000);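 further: potency means the concentration at half of the fitted maximal effect; 0% = full enzyme activity and -100% = no enzyme basal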
* hit, by the source's call; ? = inconclusive; . = not tested or not shown; ! = not active in a repeat; [ ] = another dose, or the depositor's remark. An excerpt weighted towards active compounds, which were near 1.4% of everything screened. Unless noted, the call rests on the fitted dose curve; in most records, active means well fitted curve in the direction sought with a large enough effect; inconclusive means small, poorly fitted or top-dose-only effect, or another doubt; inactive means no such curve, though single readings can be large; an effect the other way counts as inactive or inconclusive.

SMILES | TCR activator | GLS inh | BRCA1 expr up | TSHR antag | p53 reactivator | N370S GC mod
O=C(NC1CCCC1)c1ccc(Cl)c(S(=O)(=O)N2CCOCC2)c1 | -13.3% | 19.4% | 0.5% | -9.0 | 8.2% | -19.4%
O=C1NN(c2ccc(Cl)c(Cl)c2)C(=O)/C1=C/c1ccc(-c2ccccc2C(=O)O)o1 | -2.4% | 12.6µM* | 0.2% | -4.4 | -4.3% | -1.3%
COc1ccc2cnn(-c3ccc(C)cc3)c(=O)c2c1OC | 0.0% | -10.3% | 4.47µM* | 0.7 | 11.1% | 10.0%
CSc1ccc(-c2nnc(NC(=O)c3ccc4c(c3)OCCO4)o2)cc1 | . | -13.5% | . | . | . | .
Cc1onc(-c2ccccc2)c1NC(=O)N(CCC(=O)O)Cc1ccccc1 | -2.2% | -1.1% | 0.1% | 1.4 | -3.6% | 4.9%
CC(C)OCCCn1c(=O)c2ccccc2n2c(CCC(=O)O)nnc12 | -4.6% | 1.7% | -2.2% | 5.0 | -1.7% | -30.1%
COC(=O)c1ccc(COc2ccc(C)cc2[N+](=O)[O-])o1 | 0.6% | 5.5% | 5.62µM* | -4.4 | -0.4% | 7.8%
Cc1ccc(-c2ccc(C3C4C=CCC(C)C4C(=O)N3Cc3ccccc3)c(F)c2)cc1 (stereo not drawn) | . | . | . | . | . | -0.4%
COc1cccc(/C=N/Nc2nc3ccccc3n3cnnc23)c1 | -3.2%[46.1 µM] | 0.5% | 4.6% | -10.8 | 1.2% | -6.0%
CCOc1ccc(OCc2ccc(C(=O)N3CCOCC3)cc2)cc1 | -2.6%[46.1 µM] | . | 31.4%[1.84 µM] | -10.7 | 14.4% | -0.3%
CCOc1ccc(OCc2ccc(C(=O)Nc3cccnc3)o2)cc1 | 6.3% | 0.3% | 9.7% | -25.7 | -3.9% | -7.7%
COc1ccc(Nc2nc(N)c3ccccc3n2)c(OC)c1 | 5.0% | 15.0% | 3.55µM* | 6.5 | ? | -7.6%
NCCCCC(NC(=O)C1CCCN1C(=O)C1CSSCC(N)C(=O)NC(Cc2ccccc2)C(=O)NC(Cc2ccccc2)C(=O)NC(CCC(N)=O)C(=O)NC(CC(N)=O)C(=O)N1)C(=O)NCC(N)=O (stereo not drawn) | . | -1.0% | . | . | . | .
O=[N+]([O-])c1ccccc1S(=O)(=O)NCc1ccccn1 | . | . | 20.3% | . | . | .
Cc1ccc(C(=O)NC2CCCCCCC2)cc1S(=O)(=O)N1CCOCC1 | -1.1% | 9.9% | 10µM* | -14.1 | 22.1% | -4.7%
COC(=O)c1ccc(=O)c2nc3/c(=C/O)c(O)cc(=O)c3[nH]c12 | -5.0% | 5.01µM* | 0.0% | -11.9 | 4.0% | -1.2%
C/C(=N\OCc1ccc(C#N)cc1)c1ccc(S(=O)(=O)N(C)C)cc1 | -3.6% | 1.6% | 7.08µM* | -12.5 | 19.6% | 3.9%
COc1cc2oc(-c3ccc(O)cc3)cc(=O)c2c(O)c1OC | -0.9% | 5.6% | 38.9% | -0.8 | 9.0% | 10µM*
CCc1nn2c(-c3ccccc3OC)ccnc2c1-c1ccccc1 | . | 0.7% | 0.0% | . | . | .
Cc1ccn2cc(-c3cnoc3C)nc2c1 | 0.6% | 33.5% | 10µM* | 2.7 | ? | -3.0%
CCOC(=O)C(=O)N(Nc1ccc(C)cc1)c1ccc(C)cc1 | -0.4% | 13.1% | 11.2µM* | 18.4 | 4.8% | -2.2%
Cc1nc(SCC(=O)N2CCN(c3ccccc3)CC2)n[nH]1 | -4.8% | 3.6% | -1.5% | -89.5* | -4.8% | -14.6%
CC(=O)c1sc(NC(=O)c2ccc(F)c(F)c2)nc1C | 1.3% | -4.5% | ? | -13.1 | 24.2% | 3.3%
COc1ccc(/[N+]([O-])=C/c2ccoc2)cc1 | -4.3% | -11.8% | 11.2µM* | 41.6 | ? | .
OCc1ccc(N=Nc2ccccc2)cc1 | -0.8% | 0.0% | 3.16µM* | . | . | .
SMILES | TCR activator | GLS inh | BRCA1 expr up | TSHR antag | p53 reactivator | N370S GC mod
O=C(c1ccc(Cl)s1)N1CCc2ccccc21 | 5.8% | -3.3% | 11.2µM* | -0.6 | ? | 15.8%
COc1ccc(-c2cc3cccc(OC)c3oc2=O)cc1 | -1.5% | -0.2% | 9.0% | -12.9 | ? | -5.0%
NS(=O)(=O)c1ccc(CNC(=O)CCS(=O)(=O)Cc2ccccc2)cc1 | -4.4% | -1.9% | -2.9% | -79.2* | -4.0% | -4.2%
CCC(=O)c1ccc(OCC(O)Cn2nnc3ccccc32)cc1 (stereo not drawn) | -1.1% | -1.7% | 10µM* | 3.5 | 20.0% | 0.0%
CC(C)CCn1cnc2c(cnn2-c2ccc(F)cc2)c1=O | 0.0% | -2.0% | 8.91µM* | -5.5 | ? | 20.7%
CCCCN(C(=O)Cc1cccs1)c1nnc(-c2cccnc2)s1 | 11.0%[46.1 µM] | 6.1% | 3.16µM* | -10.8 | ? | -3.0%
COc1cc(OC)c(OC)cc1/C=C/c1nc2ccccc2o1 | . | . | 10.9% | . | . | .
O=C(NCC1CCCO1)c1ccc2c3n(nc2c1)-c1ccccc1CO3 (stereo not drawn) | -6.3% | 3.2% | 2.51µM* | 6.2 | 12.4% | 11.4%
O=C(O)CCCC/C=C\C[C@@H](O)/C=C/C=C/C=C\[C@@H](O)CCCC(=O)O | . | . | . | . | . | 7.2%
COc1cccc(/C=C/c2nc(C#N)c(N3CCN(C)CC3)o2)c1 | . | -9.0% | 17.1% | . | . | .
CN(CCc1cnn(C)c1)C(=O)CCc1nnc(CCCc2ccccc2)o1 | 3.5% | 15.0% | 40.5% | -2.1 | 15.7% | -3.1%
CC(C)c1ccc(/C=N/NC(=O)C2CCCC2)cc1 | -2.1% | -5.6% | 60.3% | 14.6 | ? | 8.3%
CCOC(=O)C1=C[C@@H](C(=O)OCC)[C@@H]2C3=C(C(=O)C2(C)C)[C@H](c2ccccc2)[C@@H]2C(=O)N(c4ccccc4)C(=O)[C@@H]2[C@@H]3C1 | . | . | . | . | . | 4.3%
O=[N+]([O-])c1ccccc1/C=C/C=N/N1CCCCC1 | 4.9% | 3.8% | 2.82µM* | 0.0 | ? | 2.8%
COC(=O)[C@H](Cc1ccccc1)NC(=O)O[C@@H]1C(=O)c2cc(OC)ccc2O[C@H]1c1cccc(OC)c1 | . | . | . | . | . | -5.2%
CSc1ccc(/C=C/C(=O)N2CCCN(C)CC2)cc1 | 4.0% | 1.1% | 8.91µM* | 0.3 | 16.1% | -1.0%
CC(C)OC(=O)c1ccc(NC(=O)C2C3CC4OC(=O)C2C4C3)cc1 (stereo not drawn) | 2.2%[46.1 µM] | -2.4% | 7.08µM* | 2.8 | ? | -2.0%
C[C@@H](O)C(N)C(=O)O (stereo partly drawn) | . | . | . | . | . | -3.2%
COc1ccc2oc(C(=O)NCCC(C)C)c(C)c2c1 | 9.7% | -4.1% | 7.08µM* | -3.8 | 24.5% | 13.8%
Cc1ccc(CNC(=O)Cn2cc3c(n2)-c2c(oc(C(=O)N4CCOCC4)c2C)CC3)cc1 | . | -2.9% | . | . | . | .
c1ccc2c(c1)Nc1cc3ccccc3cc1S2 | -4.3% | -4.0% | 7.08µM* | 14.7 | 7.9% | -7.2%
O=C(CSc1nnc(NC(=O)Nc2ccccc2)s1)Nc1cccc(F)c1 | . | 5.4% | . | . | . | .
CCCc1nc2ccc(C)cn2c1Cc1ccc(C)cc1 | . | 16.3% | 7.08µM* | . | . | .

Assay outcomes: PubChem BioAssay, National Center for Advancing Translational Sciences (NCATS)
